Experimental data as given in PubChem BioAssay (NCI).
This is part of a sample that, as a whole, favours compounds with a hit. Of some 83,000 tested, about 20% had one in any assay.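 Single-concentration screen, 48 h exposure, 96-well plates. Endpoint: percent growth. Below 10 = active.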 Values without a mark were called inactive. The source made the active and inactive calls.

What was measured:
Experiment in all cases: NCI-60 one-dose screen, 48 h (100 = growth as untreated, 0 = no growth, -100 = all killed)
Details in all cases: 10 µM unless noted
[1] = test system: SR leukemia
[2] = test system: RPMI-8226 leukemia
[3] = test system: OVCAR-8 ovarian
[4] = test system: OVCAR-5 ovarian
[5] = test system: OVCAR-4 ovarian
[6] = test system: SK-OV-3 ovarian
[7] = test system: IGROV1 ovarian
[8] = test system: OVCAR-3 ovarian
[9] = test system: HS 578T breast
[10] = test system: NCI/ADR-RES ovarian
[11] = test system: T-47D breast
[12] = test system: BT-549 breast
[13] = test system: MDA-MB-435 melanoma
[14] = test system: SW-620 colon
[15] = test system: MCF7 breast
[16] = test system: HCT-116 colon
[17] = test system: HCC-2998 colon
[18] = test system: KM12 colon

Row | Structure (SMILES) | growth [1] | growth [2] | growth [3] | growth [4] | growth [5] | growth [6] [%] | growth [7] | growth [8] | growth [9] | growth [10] | growth [11] | growth [12] | growth [13] | growth [14] | growth [15] | growth [16] | growth [17] | growth [18]
1 | O=C1CCCCC1(c1ccccc1)c1ccccc1 | 106% | 111% | 110% | 97.4% | 71.8% | 101 | 101% | 106% | 99.7% | 96.1% | 95% | 114% | 101% | 101% | 105% | 98.4% | 92.2% | 100%
2 | COc1cc2c(=O)n(C3CCCCCC3)c3c4cc[nH]c4ncc3c2cc1OC | 16.3% | 66.4% | 83.4% | 76.2% | 93.4% | 82.3 | 57.3% | 89.1% | 42.4% | 89.1% | 84.8% | 52.3% | 86.9% | 70.8% | 49.9% | 72.6% | 117% | 24.4%
3 | CC(C)(C)OC(=O)NCCc1ccc(N=C=S)cc1 | 22.5% | 9.22% (active) | 86% | 82.7% | 76.9% | 97.1 | 71.8% | 72.7% | 92.3% | 75.6% | 41.5% | 62.3% | 71.3% | 71.4% | 52% | 65.5% | 89.9% | 60.8%
4 | Cc1ccc(/C=C2\CN(C(=O)CCN3CCC(=NO)CC3)C/C(=C\c3ccc(C)cc3)C2=O)cc1 | -0.19% (active) | -9.83% (active) | 20.4% | -8.32% (active) | 20.9% | 87.8 | -14% (active) | 8.71% (active) | 6.55% (active) | 14.6% | 16.4% | 11.2% | -39.8% (active) | -34.1% (active) | -3.62% (active) | -74.5% (active) | -70.7% (active) | -75.3% (active)
5 | COc1ccc2[nH]c(C(=O)OCc3ccc4c(Cl)cc(Cl)c(O)c4n3)cc2c1 | -12.5% (active) | -34.6% (active) | -31.2% (active) | -71.8% (active) | -57.5% (active) | 68.8 | -92.4% (active) | -90% (active) | -16.1% (active) | -58.9% (active) | -65.9% (active) | -88.3% (active) | -85% (active) | -68.2% (active) | -21.3% (active) | -92.3% (active) | -39.7% (active) | -31% (active)
6 | Cc1ccc(S(=O)(=O)/C(=C\c2ccc(Cl)cc2)C(=O)c2ccccc2)cc1 | 105% | 103% | 107% | 114% | 107% | 96.9 | 109% | 119% | 119% | 104% | 95.3% | 102% | 88.7% | 106% | 82.3% | 106% | 107% | 111%
7 | CCCCOc1ccc(/C=C2/SC(N3CCCC3)=NC2=O)cc1 | 91.1% | 84.8% | 99.7% | 90.1% | 80.6% | 96.9 | 95.1% | 106% | 116% | 90.8% | 65.9% | 90.9% | 95.6% | 99.9% | 107% | 92.2% | 109% | 99.5%
8 | Cc1cc(N/N=C/c2nc(-c3ccc(Br)cc3)oc2C)c2cc(Cl)ccc2n1 | 5.46% (active) | -9.52% (active) | 41.4% | 102% | -74.2% (active) | 104 | 92.6% | 45.2% | 106% | 69.2% | 95.8% | 98.1% | 16.8% | -8.11% (active) | -55% (active) | -16.5% (active) | 96.1% | 84%
